Among the data in the OligoGym collection are sensor-assay potency score (higher = more potent) values, retold here.
Note: reference of the scale not given here.

For the first experiment, the target named is CCNA1. In words: pooled miR-30 sensor sort-seq; sequence = guide strand. Particulars: shRNA.
TTTCACTTAATGAATACCCTGT yielded a sensor-assay potency score (higher = more potent) of 1.11.

TTTGTGTATGTATCATCGGTGA gave a sensor-assay potency score (higher = more potent) of -0.746.

TGATATAGACAAACTCGTCTAC showed a sensor-assay potency score (higher = more potent) of 0.267.

On to TGAGTATCTGACAAGCATCGGG, for which the sensor-assay potency score (higher = more potent) amounted to 0.0337.

Take TTGTAAACAACATTAGTTGATC: the sensor-assay potency score (higher = more potent) is -0.494.

The sequence TAATTGCTTGCTGAGGTCGATG showed a sensor-assay potency score (higher = more potent) of -1.07.

In the case of TTAGCCAGGTTCTCAGTCCTGA, the sensor-assay potency score (higher = more potent) was -0.236.

TAGAACTTTCAGAAGCAAGTGT displayed a sensor-assay potency score (higher = more potent) of 0.493.

TAACAGTTGTCGTTTTGTGTAT displayed a sensor-assay potency score (higher = more potent) of -0.217.

Another experiment addresses CCNG1. The description is as above. The settings on record: shRNA.
On to TAGTCTTGCAGTCATTCTGAGG, for which the sensor-assay potency score (higher = more potent) was -1.44.

Sequence TAGCATTTCACATTTAGGCTTT returned a sensor-assay potency score (higher = more potent) of 0.478.

As to TTCTGTTAACTCTACACACTTC, the sensor-assay potency score (higher = more potent) is -0.348.

Take TTCAACTTCTGAACATTTGGTT: the sensor-assay potency score (higher = more potent) was found to be 0.69.

Sequence TTTGGATACAAGCTCTTGCCAG gave a sensor-assay potency score (higher = more potent) of -0.48.

On to TCTGAAGACATTCTATTCCTTC, for which the sensor-assay potency score (higher = more potent) was -0.269.

TTAGTCTTGCAGTCATTCTGAG yielded a sensor-assay potency score (higher = more potent) of -0.381.

The sequence TTGGCTGACATCTAGACTCCTG displayed a sensor-assay potency score (higher = more potent) of 0.244.

The sequence TTAGCTTTGATTTGAATGCTTC yielded a sensor-assay potency score (higher = more potent) of 0.215.

TTTTAGACAGGAATCTGTCCAG had a sensor-assay potency score (higher = more potent) of 0.0176.

As for TTGGATACAAGCTCTTGCCAGA, the sensor-assay potency score (higher = more potent) was -0.511.

For the sequence TTCAGTTGAGCTTCTAGTCTTT, the sensor-assay potency score (higher = more potent) came out at 0.39.

TTTAGACAGGAATCTGTCCAGT gave a sensor-assay potency score (higher = more potent) of -0.19.

Take TTCTATTGATTTTACAGCCAAA: the sensor-assay potency score (higher = more potent) is -1.32.

TTAACTCTACACACTTCTGTGC showed a sensor-assay potency score (higher = more potent) of 0.175.

In the case of TTGACTTTCCAACACACCTTCT, the sensor-assay potency score (higher = more potent) is -0.557.

TTAGTCTCAAACCACAGACCTT gave a sensor-assay potency score (higher = more potent) of -1.23.

TTTGACTTTCCAACACACCTTC returned a sensor-assay potency score (higher = more potent) of 0.153.

Consider TACATTTGTGAAATGTTGCTTT, for which the sensor-assay potency score (higher = more potent) was 0.17.

Regarding TAGTCTCAAACCACAGACCTTT, the sensor-assay potency score (higher = more potent) is -0.816.

For the sequence TTCATTTTAGACAGGAATCTGT, the sensor-assay potency score (higher = more potent) came to 0.0756.

In another experiment the target is CD180. Described as above. Particulars: shRNA.
The sequence TAGTAGAGTTCTGCAGACCATT registered a sensor-assay potency score (higher = more potent) of -1.3.

In the case of TAGAGATGTAGTGTATAGCATT, the sensor-assay potency score (higher = more potent) was -1.05.

For TAAATTAATGGTGCTCTGCTGG, the sensor-assay potency score (higher = more potent) is -0.664.

The sequence TTGTGTTTGGTAGAGTGTCAGG registered a sensor-assay potency score (higher = more potent) of -0.807.

Consider TGAAGTAGGTTGGTCTTCGTGA, for which the sensor-assay potency score (higher = more potent) is -0.298.

Sequence TTTAACATTATTGCCATTGAAG had a sensor-assay potency score (higher = more potent) of -1.17.

TTGAGTTGCAGACTGCAGCAGT came in with a sensor-assay potency score (higher = more potent) of 0.0591.

As to TTTAACTGCAAAAAATAGCAGA, the sensor-assay potency score (higher = more potent) is -0.349.

Sequence TACACTGAGAACTAATTTCTTG registered a sensor-assay potency score (higher = more potent) of -0.423.

TTGGTCTTCGTGATAGTCCCAT: the sensor-assay potency score (higher = more potent) amounted to 0.105.
